Hits are enriched below; roughly 13% of the tested compounds scored in any of these assays.
Pf growth 96h: P. falciparum growth inhibition at 96 hours | Potency, µM (top dose mostly 28.7 µM), actives largely listed as inhibitors | AID 504834 | P. falciparum luciferase reporter growth, 96 h | 6.9% of 320,000 active
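96 h incubation, 37 C, 5% CO2, of luciferase-reporter P. falciparum-infected RBCs (2% hematocrit, 0.05% parasitemia final) with test compounds; endpoint luminescence.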
Pf growth 48h: P. falciparum growth inhibition at 48 hours (one generation); 5.9% of 310,000 active; P. falciparum luciferase growth in erythrocytes, 48 h; AID 504832; Potency, µM (doses to about 28.7 µM), usual class: inhibitors
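Compounds are pin-transferred into medium, infected erythrocytes (2% hematocrit, 0.1% parasitemia final) are added, and plates sit one parasite generation at 37 C in 5% CO2. Detection reagent is then added and luminescence measured.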
HCV inhibitor: blocks hepatitis C virus. AID 651820. Potency, µM (doses to about 41.8 µM), actives largely listed as inhibitors. Huh7.5.1 HCVcc-Cre infection, luciferase reporter, 44 h. 3.4% of 340,000 active
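Seed cells (1,000/well) for 4 h; treat with compound and infect with HCVcc-Cre, moi about 0.5. Incubate 44 h, then detect luciferase activity.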
HCMV antiviral: blocks human cytomegalovirus replication | HFF cells, HCMV-luciferase reporter, 72 h; active compounds read low | 4.5% of 410,000 active | AID 1259415 | activity change, negative = inhibition, % at 57.5 µM; in the data active = activity change below about -60%; inconclusive = no clear call, values can overlap the other calls; inactive = above about -39%
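Two-dose cell screen: HFF monolayers treated with compounds and infected with luciferase-expressing HCMV at 1 PFU/cell, 72 h at 37C, then lysed for luciferase measurement.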
Hits are given with their value. Unless noted, calls follow the shape of the dose curve; as a rule, active = well fitted inhibition curve with a large enough effect; inconclusive = small, poorly fitted or top-dose-only effect, or another doubt; inactive = no such curve, though single readings can be large or run the other way.

What do the screens show for `OC(CC1CC12c1ccccc1-c1ncccc12)(c1ccccc1)c1ccccc1` (centres undefined)?
Pf growth 96h: 0.83µM; HCV inhibitor: inconclusive; HCMV antiviral: inactive

How did COc1cccc(C2C(C#N)=C(N)SC(c3ccccc3)C2[N+](=O)[O-])c1 (centres undefined) do in these assays?
Pf growth 96h: inactive; Pf growth 48h: 10µM; HCV inhibitor: inactive; HCMV antiviral: inactive

What do the screens show for `O=C(c1cnc(N2CCCCC2)c2ccccc12)N1CCN(c2ccccc2F)CC1`?
HCMV antiviral: inactive

What do the screens show for `CC1=C(C(=O)OCC2CCCO2)C(c2ccccc2OC(C)C)C2=C(CC(c3ccco3)CC2=O)N1` (centres undefined)?
Pf growth 96h: inactive; Pf growth 48h: 3.29µM; HCV inhibitor: inactive; HCMV antiviral: inactive

How did O=C1C(=Cc2cccc(O)c2O)SC(=S)N1CCCN1CCOCC1 do in these assays?
HCMV antiviral: -97

What do the screens show for `CC(C)(C)C(=O)CSc1nc2ccsc2c(=O)n1Cc1ccccc1Cl`?
HCMV antiviral: inactive

Results for Cc1ccc(CNC(=O)C2CCN(c3ncnc4c3nc3n4CCCCC3)CC2)cc1 ?
HCMV antiviral: inactive

Results for Cc1ccc(NC(=O)c2ccc3c(=O)n4c(nc3c2)CCC4)cc1F ?
Pf growth 96h: inactive; Pf growth 48h: inactive; HCV inhibitor: inconclusive; HCMV antiviral: inactive

How did Cc1cccc([C@@H]2[C@@H]3C(=O)N(Cc4ccccc4)C(=O)[C@@H]3[C@]3(CC(C)C)C(=O)N(c4cccc(F)c4)C(=O)N23)c1 do in these assays?
Pf growth 96h: inconclusive; Pf growth 48h: 9.3µM; HCV inhibitor: inactive; HCMV antiviral: inactive

Results for CCCCn1c(=N)n(CC(=O)c2ccco2)c2ccccc21 ?
Pf growth 96h: inactive; Pf growth 48h: inactive; HCV inhibitor: inconclusive; HCMV antiviral: inactive

Results for COc1ccc(-n2c(C)nn(C)c2=O)cc1 ?
Pf growth 96h: inconclusive; Pf growth 48h: inactive; HCV inhibitor: inactive; HCMV antiviral: inactive

Results for Cc1cccc(Cn2c(=O)c3c(nc4n3CCCN4Cc3ccccc3)n(C)c2=O)c1 ?
Pf growth 48h: 13µM; HCV inhibitor: 11µM; HCMV antiviral: inactive

Results for Cc1cccc(Oc2ccc(S(=O)(=O)N3CCCCC3)cc2NC(=O)C2=COCCO2)c1 ?
Pf growth 96h: inconclusive; Pf growth 48h: 13.1µM; HCV inhibitor: inactive; HCMV antiviral: inactive

How did O=C1C2C3C=CC(CO)(O3)C2C(=O)N1c1ccc(-c2ccccc2)cc1 (centres undefined) do in these assays?
Pf growth 96h: inactive; Pf growth 48h: inactive

Results for O=C(c1ccncc1)c1nccn1-c1ccccn1 ?
Pf growth 96h: 13.1µM; Pf growth 48h: inactive; HCV inhibitor: inactive; HCMV antiviral: inactive

Results for COc1ccc(/C=C2\SC(=S)N(CCC(=O)N(CCO)Cc3ccccc3)C2=O)cc1OC ?
Pf growth 96h: inactive; Pf growth 48h: inconclusive; HCV inhibitor: inconclusive; HCMV antiviral: -98.8

Results for COc1cc2cc(C(c3nnnn3C3CCCC3)N3CCCCC3)c(=O)[nH]c2cc1OC (centres undefined) ?
Pf growth 96h: inactive; Pf growth 48h: inactive; HCV inhibitor: inactive; HCMV antiviral: inactive

Results for CCOC(=O)c1ccc(NC(=O)Cn2cc(C(=O)C3CC3)c3ccccc32)cc1 ?
HCMV antiviral: inactive

What do the screens show for `O=C(CCC1N=C2c3ccccc3N=C(SCC(=O)Nc3ccccc3F)N2C1=O)NCc1ccccc1` (centres undefined)?
HCMV antiviral: inactive

How did COc1cc(C(=O)OCc2cc3ccccc3[nH]c2=O)cc(OC)c1OC do in these assays?
Pf growth 96h: inactive; Pf growth 48h: inactive; HCV inhibitor: inactive; HCMV antiviral: -86

Results for Cc1csc2nc(COC(=O)CNC(=O)c3ccc(F)cc3)cc(=O)n12 ?
HCMV antiviral: inactive

How did Cc1ccc(-n2nc3c(c2NC(=O)c2ccc4c(c2)OCO4)CS(=O)C3)cc1 (centres undefined) do in these assays?
Pf growth 96h: inactive; Pf growth 48h: inactive; HCV inhibitor: inactive; HCMV antiviral: inactive

What do the screens show for `C=CCn1c(C)cc(-c2csc(NC(=O)C3CCN(c4ncnc5sc(C)c(C)c45)CC3)n2)c1C`?
HCV inhibitor: inactive; HCMV antiviral: inactive

What do the screens show for `Cc1cc(C)cc(NC(=O)CCCc2nc(-c3ccco3)no2)c1`?
HCMV antiviral: inactive

What do the screens show for `Cn1c(=N)n(CC(=O)c2ccc(F)cc2)c2ccccc21`?
Pf growth 96h: inactive; HCV inhibitor: inconclusive; HCMV antiviral: inconclusive

How did NC[C@@H]1O[C@H](C23CC4CC(CC(C4)C2)C3)Cc2c1ccc(O)c2O do in these assays?
Pf growth 96h: 5.9µM; Pf growth 48h: 9.3µM; HCV inhibitor: inactive; HCMV antiviral: inconclusive

Results for CCOc1ccc(NC(=O)N(Cc2cn(CC)c3ccccc23)C2CCCCCC2)cc1 ?
HCMV antiviral: -87

What do the screens show for `O=C(O)Cn1c(=O)n(Cc2ccccc2)c2ccccc21`?
Pf growth 96h: inconclusive; Pf growth 48h: inactive; HCV inhibitor: inactive; HCMV antiviral: inactive

How did Cc1ccc(-n2c(=O)c3c(cnn3C)n(Cc3ccc(Cl)cc3)c2=O)cc1 do in these assays?
HCMV antiviral: inactive

What do the screens show for `O=C(NNc1cccc(Cl)n1)Nc1cccc(Cl)c1`?
Pf growth 96h: 13µM; HCV inhibitor: inactive; HCMV antiviral: inactive

What do the screens show for `COc1ccc(N2CCN(C(=O)C3CCN(S(=O)(=O)c4cccc5nonc45)CC3)CC2)cc1`?
HCMV antiviral: inactive

Results for CCOc1ccc(S(=O)(=O)N2CCCCC2)cc1NC(=O)CCNC(=O)c1ccco1 ?
Pf growth 96h: inconclusive; Pf growth 48h: 3.29µM; HCV inhibitor: inactive; HCMV antiviral: inactive

What do the screens show for `O=C(CSc1nnc(-c2cccnc2)n1Cc1ccco1)Nc1nc(-c2ccc(F)cc2)cs1`?
Pf growth 48h: inactive; HCV inhibitor: 25.1µM; HCMV antiviral: -74.2

Results for CN(Cc1ccccc1)CC(O)COc1ccc(CNCCCOc2cccnc2)cc1 (centres undefined) ?
Pf growth 96h: inconclusive; Pf growth 48h: 2.1µM; HCV inhibitor: inconclusive; HCMV antiviral: inconclusive

Results for COc1ccccc1C(=O)NC(=S)/C=C1/N(C)c2ccccc2C1(C)C ?
Pf growth 96h: inconclusive; Pf growth 48h: inconclusive; HCV inhibitor: inconclusive; HCMV antiviral: -92

What do the screens show for `CCCCCn1c(N)c(C(=O)NCCN2CCOCC2)c2nc3ccccc3nc21`?
Pf growth 96h: inconclusive; Pf growth 48h: inconclusive; HCV inhibitor: inactive; HCMV antiviral: inactive

Results for COc1ccc(C2CC(c3cccs3)=NN2C(=O)c2ccccc2)cc1OC (centres undefined) ?
Pf growth 96h: 0.41µM; HCV inhibitor: inactive; HCMV antiviral: inactive

What do the screens show for `CCc1ccc(C(=O)c2cn(CC(=O)Nc3ccc(F)cc3)c3ccc(OC)cc3c2=O)cc1`?
HCMV antiviral: -71

How did CCOc1ccc(N2CC(C(=O)N3CCCC3)CC2=O)cc1 (centres undefined) do in these assays?
Pf growth 96h: 11.7µM; Pf growth 48h: inactive; HCV inhibitor: inactive; HCMV antiviral: inconclusive

What do the screens show for `CCOC(=O)c1ccccc1NC(=O)CN(c1cc(C(F)(F)F)ccc1Cl)S(C)(=O)=O`?
HCMV antiviral: inactive
